Shown are actives, neighbours in structure and some others; about 12% of the full set was active somewhere.
JMJD2A Tudor: blocks the human JMJD2A Tudor domain. O75164. AlphaScreen JMJD2A-Tudor / H3K4me3 peptide binding. Potency, µM (top dose mostly 114 µM), hits mostly inhibitors. 390,000 compounds, 4.4% hits; note: nearly all actives have a fitted effect of over 50% in size
PLK1 PBD block: blocks phosphopeptide binding to human PLK1 polo-box domain. P53350. Plk1 PBD binding of FITC phosphopeptide, fluorescence polarization. Potency, µM, most hits filed as inhibitors. 360,000 compounds, 2.8% hits; note: series mostly up to about 57 µM; nearly all actives have a fitted effect of over 65% in size
Target sequence (P53350 whole entry, looked up, the tested form may be a part): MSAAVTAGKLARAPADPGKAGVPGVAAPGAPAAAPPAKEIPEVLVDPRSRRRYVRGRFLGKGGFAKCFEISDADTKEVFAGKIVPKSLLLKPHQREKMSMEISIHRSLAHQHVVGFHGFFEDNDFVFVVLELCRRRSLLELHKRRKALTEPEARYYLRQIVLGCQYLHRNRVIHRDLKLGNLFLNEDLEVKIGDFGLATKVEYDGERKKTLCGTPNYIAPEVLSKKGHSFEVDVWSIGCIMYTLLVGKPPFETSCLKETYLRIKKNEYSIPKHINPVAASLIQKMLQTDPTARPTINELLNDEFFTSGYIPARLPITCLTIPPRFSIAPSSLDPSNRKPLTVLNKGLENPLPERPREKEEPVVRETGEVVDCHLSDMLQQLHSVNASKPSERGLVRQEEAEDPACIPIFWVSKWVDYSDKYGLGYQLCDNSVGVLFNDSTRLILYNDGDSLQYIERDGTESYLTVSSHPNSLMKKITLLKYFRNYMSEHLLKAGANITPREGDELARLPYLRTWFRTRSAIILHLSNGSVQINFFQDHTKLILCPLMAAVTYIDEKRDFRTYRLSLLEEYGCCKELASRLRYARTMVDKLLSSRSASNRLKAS
G9a block: blocks human histone lysine methyltransferase G9a; 350,000 compounds, 8.8% hits; Potency, µM (titrated, usually from 102 µM), actives largely listed as inhibitors; Q96KQ7; G9a H3K9 monomethylation, AlphaScreen, 2 h; note: nearly all actives have a fitted effect of over 75% in size
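AlphaScreen detection with an anti-monomethyl H3K9 antibody quantified product after a 2 h room-temperature reaction containing 500 nM biotinylated H3K9 peptide, 20 µM SAM and 20 nM enzyme, which had been preincubated 15 min with compound.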
Sfp inh: Sfp phosphopantetheinyl transferase inhibition | Q9F4F7 | Biochemical Sfp PPTase activity, qHTS | Potency, µM, hits mostly inhibitors | 310,000 compounds, 3.5% hits | AID 1490;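 note: the enzyme is Sfp with the accession as filed and its product quenches rhodamine fluorescence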
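Step 1, compound plus 15 nM Sfp-PPTase, 15 min, room temperature. Step 2, add rhodamine-CoA (5 uM) and BHQ-2-YbbR (12.5 uM). Step 3, read 525/598 nm fluorescence at 0 and 30 min.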
BAZ2B inh: blocks human BAZ2B; Q9UIF8; AlphaScreen BAZ2B-H3K14Ac peptide displacement; Potency, µM (series often up to 114 µM), hits mostly inhibitors; 360,000 compounds, 4.4% hits; note: nearly all actives have a fitted effect of over 60% in size
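AlphaScreen displacement of biotin-H3(5-23)K14Ac peptide (50 nM final) from BAZ2B (50 nM final) in PBS pH 7.4, 0.01% Tween-20; complex preformed 30 min RT, then compounds (top 110 uM) 30 min RT, beads 20 min dark.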
HP1b binding inh: HP1-beta chromodomain-methylated histone interaction inhibition; AlphaScreen HP1-beta / biotin-H3K9me3 peptide binding; Potency, µM (highest dose often 114 µM), hits mostly inhibitors; 390,000 compounds, 0.56% hits; note: nearly all actives have a fitted effect of over 70% in size
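AlphaScreen: HP1-beta (50 nM) preformed 30 min with biotin-H3(1-18)K9me3 peptide (50 nM) in PBS pH 7.4, 0.01% Tween-20. Compound added for 30 min at RT, then streptavidin donor/nickel chelate acceptor beads (10 ug/mL) for 30 min.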
Large screens that a line does not name were inactive. Calls come from the whole dose curve; as a rule, active = well fitted curve in the direction sought with a large enough effect; inconclusive = small, poorly fitted or top-dose-only effect, or another doubt; inactive = no such curve, though single readings can be large; an effect the other way counts as inactive or inconclusive.

Cc1ccc(C(=O)N2CCN(c3cccc(Cl)c3)CC2)cc1-n1c(C)nc2cccnc21	G9a block inconclusive (no result: PLK1 PBD block, Sfp inh)
O=C(O)c1cccnc1-c1ncccc1C(=O)O	JMJD2A Tudor inconclusive, G9a block 56µM, Sfp inh inconclusive
Cc1ccc(C(C)C)c(OCC(O)CN2CC(C)OC(C)C2)c1 (stereo unspecified)	none
COc1ccc2c(c1)CC/C2=N\NC(=O)c1ccccc1	none
COc1ccccc1CN1[C@@H](CC(C)=O)c2cc(C(F)(F)F)ccc2S1(=O)=O	none (no result: G9a block, Sfp inh, BAZ2B inh)
CN(CCCNC(=O)c1cc2c(Cl)nc3ccccc3c2s1)Cc1ccccc1	JMJD2A Tudor inconclusive, G9a block inconclusive, Sfp inh 79.4µM, BAZ2B inh inconclusive
Cc1ccc(Cn2c(=O)n(Cc3ccccc3Cl)c(=O)c3cccnc32)cc1	none (no result: PLK1 PBD block, Sfp inh)
CCOc1ccc(/C=C2\SC(=S)N(CCC(=O)N(CCO)c3ccccc3)C2=O)cc1	JMJD2A Tudor inconclusive, G9a block 16µM, Sfp inh inconclusive, BAZ2B inh inconclusive
Cn1c(CO)c(-c2ccccc2)c2cc([N+](=O)[O-])ccc21	none
CCOC(=O)Cn1nnnc1C(CC)N(Cc1cccs1)Cc1cc2cc(C)ccc2[nH]c1=O (stereo unspecified)	none
O=C(NNC(=O)c1ccco1)c1ccccc1	none
CC(=O)c1cc(-c2ccccc2)n(CCC(=O)Nc2ccc(C)cc2C)c1C	none (no result: PLK1 PBD block, Sfp inh)
CCOC(=O)N1CCN(C(=O)COC(=O)CNC(=O)c2ccc(OCC)c(OCC)c2)CC1	G9a block inconclusive (no result: Sfp inh)
Cc1ccc(/C=C2\C(=O)NC(=O)N2C)o1	G9a block 35µM, Sfp inh 40µM
CC(C)(C)c1nc(SCC(=O)c2ccccc2)c2ccccc2n1	Sfp inh inconclusive
COc1cc(/C=C/C(=O)Nc2nnc(C(C)(C)C)s2)cc(OC)c1OC	PLK1 PBD block 24µM, G9a block 4.5µM, Sfp inh 50µM, HP1b binding inh inconclusive
CC(C)CNC(=O)C(=O)NCCCN1CCOCC1	PLK1 PBD block 21µM (no result: G9a block)
COC(=O)c1sccc1-c1ccc(/C=N/OC(=O)c2ccccc2)o1	Sfp inh 50µM
Cc1ccc(CN(C(=O)N2CCN(C)CC2)S(=O)(=O)c2ccc(C)cc2)cc1	none (no result: Sfp inh)
O=C(NCC(c1ccco1)N1CCN(c2ccccc2)CC1)c1cccs1 (stereo unspecified)	G9a block inconclusive (no result: Sfp inh)
CC(NC(=O)/C(=C\c1cccc([N+](=O)[O-])c1)NC(=O)c1ccco1)C(=O)O (stereo unspecified)	Sfp inh 79µM, BAZ2B inh inconclusive
Cc1ccc(C)c(N2CCN(C(=O)c3cc4c(C)nc5ccccc5c4o3)CC2)c1	JMJD2A Tudor inconclusive, G9a block inconclusive, Sfp inh inconclusive, BAZ2B inh inconclusive
N#C/C(=C/c1ccc(F)cc1)S(=O)(=O)c1ccccc1	PLK1 PBD block inconclusive (no result: G9a block)
COc1ccc2nc(SCC(=O)NCc3ccc(OC)c(OC)c3)[nH]c2c1	JMJD2A Tudor 89µM, PLK1 PBD block inconclusive
Cc1cc2c(s1)c1cnn(Cc3cccc(C(F)(F)F)c3F)c(=O)c1n2C	none (no result: PLK1 PBD block, G9a block, Sfp inh, BAZ2B inh, HP1b binding inh)
Cc1cccc(-n2[nH]c3c4c(ccc3c2=O)C(=O)c2ccccc2C4=O)c1	G9a block 14.1µM, BAZ2B inh inconclusive
Cc1ccc2cccc(N=Cc3c(C)[nH]n(-c4ccccc4)c3=O)c2n1	JMJD2A Tudor inconclusive, G9a block 10µM
CN(C)c1cc(Nc2ccc(O)cc2)c([N+](=O)[O-])c2nonc12	PLK1 PBD block inconclusive
CN=c1scc(-c2ccccc2F)n1/N=C/c1ccc[nH]1	JMJD2A Tudor 50µM, G9a block 18µM, BAZ2B inh 32µM, HP1b binding inh 40µM
CN(CC(=O)Nc1cccc(F)c1)C(=O)c1cccc(N2C(=O)CCC2=O)c1	none (no result: Sfp inh)
Cc1ccc(Nc2cccccc2=O)cc1	JMJD2A Tudor inconclusive, PLK1 PBD block 9.5µM
CC(=O)Nc1ccc(C2=NNC(=Nc3ccc(S(=O)(=O)N4CCOCC4)cc3)SC2)cc1	PLK1 PBD block inconclusive, G9a block 2.8µM, Sfp inh 14µM, HP1b binding inh inconclusive
Cc1ccc(C(=O)NC2CCN(CCCC(=O)c3ccc(F)cc3)CC2)cc1	BAZ2B inh inconclusive
CCN(C(=O)c1cnc(N2CCN(c3ncccn3)CC2)c2ccccc12)c1cccc(Cl)c1	Sfp inh 39.8µM
Cc1ccc(-n2cc(C(=O)O)c(=O)cc2C)c(C)c1	G9a block 50µM, BAZ2B inh inconclusive
O=C(O)C1(Nc2ccccc2Cl)CCCC1	none (no result: G9a block, Sfp inh, BAZ2B inh)
O=C(Nc1nc2c(s1)CN(Cc1ccccc1)CC2)C1CCCC1	G9a block 44.7µM, BAZ2B inh inconclusive
Cc1ccccc1Nc1nc(N)nc(CSc2nnnn2C)n1	JMJD2A Tudor inconclusive, BAZ2B inh 56µM
CCc1ccc(CN(Cc2ccco2)C(=O)COc2ccccc2Cl)cc1	none (no result: PLK1 PBD block, Sfp inh)
COc1cccc(-c2nnc3sc(-c4ccccc4)nn23)c1	none
CCn1c(Cc2ccccc2)n[nH]c1=S	JMJD2A Tudor inconclusive, G9a block inconclusive
COc1cccc(/C=N/n2c(-c3cc(C)[nH]n3)n[nH]c2=S)c1O	JMJD2A Tudor 2.8µM, Sfp inh 2.2µM, BAZ2B inh inconclusive (no result: G9a block)
COC(=O)c1ccc(NC(=O)CN2CCN(CC#N)CC2)cc1	JMJD2A Tudor 2.2µM, G9a block 10µM, Sfp inh inconclusive, BAZ2B inh 40µM, HP1b binding inh 50µM
Cc1[nH]c2ccc(C(=O)N3CCN(c4cccc(Cl)c4)CC3)cc2c1C	JMJD2A Tudor inconclusive, G9a block 40µM, BAZ2B inh inconclusive
NCc1oc(-c2ccccc2)cc1C(=O)O	G9a block 50µM
O=C(O)C(O)Cc1c[nH]c2ccccc12 (stereo unspecified)	none
COc1ccc(-c2cc(C)no2)cc1S(=O)(=O)N(C)c1ccc(C)cc1	none
COCCNC(=O)/C(C#N)=C/C=C/c1ccccc1[N+](=O)[O-]	none
O=C(NCc1n[nH]c(=S)n1-c1ccc(Br)cc1)c1ccc(S(=O)(=O)N2CCCC2)cc1	G9a block 2.5µM
CCCN(CCO)Cc1cccc(Br)c1	JMJD2A Tudor 4.5µM, G9a block inconclusive, BAZ2B inh 50µM, HP1b binding inh inconclusive
Clc1ccc(OCCn2ccnc2)cc1Cl	JMJD2A Tudor 5.6µM, BAZ2B inh 50µM, HP1b binding inh inconclusive (no result: G9a block)
COc1ccc(CNC(=O)/C=C/C(=O)O)cc1OC	none
CCN1/C(=C2/SC(=S)N(NC(C)=O)C2=O)Sc2ccccc21	none (no result: G9a block)
C/C(=N/NC(=O)c1cc(O)c(O)c(O)c1)c1ccc([N+](=O)[O-])cc1	JMJD2A Tudor 45µM, PLK1 PBD block inconclusive, G9a block 7.1µM, Sfp inh 3.2µM, BAZ2B inh 40µM, HP1b binding inh inconclusive
CC[n+]1c(/C=C2/C=C(C)CC(C)(C)C2)sc2ccc(OC)cc21	JMJD2A Tudor 50.1µM, PLK1 PBD block 21.2µM, Sfp inh 14.1µM, BAZ2B inh 56.2µM, HP1b binding inh 20µM
CCC1=C/C(=C/c2sc3ccccc3[n+]2CC)CC(C)(C)C1	JMJD2A Tudor 12.6µM, PLK1 PBD block 21.2µM, G9a block 5.01µM, Sfp inh 35.5µM, BAZ2B inh 44.7µM
